Activity calls are given as the source filed them. Rule for the calls: active = hit-call score of the fitted dose curve at least 0.9, where 1 is the maximum; inactive = score below 0.9.

CCAAT/enhancer-binding protein beta (Homo sapiens), sequence (P17676 whole entry, looked up): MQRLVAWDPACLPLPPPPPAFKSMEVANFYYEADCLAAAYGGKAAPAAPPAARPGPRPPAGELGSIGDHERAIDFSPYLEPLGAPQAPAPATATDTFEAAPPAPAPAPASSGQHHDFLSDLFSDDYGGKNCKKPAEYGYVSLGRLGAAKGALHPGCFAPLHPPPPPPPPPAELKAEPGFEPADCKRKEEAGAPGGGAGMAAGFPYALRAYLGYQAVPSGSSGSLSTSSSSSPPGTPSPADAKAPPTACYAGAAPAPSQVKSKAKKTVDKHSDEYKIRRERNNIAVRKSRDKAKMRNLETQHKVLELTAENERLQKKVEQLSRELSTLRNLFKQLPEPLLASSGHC

The target of the test is CCAAT/enhancer-binding protein beta (Homo sapiens) (UniProt P17676). The test can be described thus: ATG_C_EBP_CIS: Attagene CIS-FACTORIAL HepG2 Assay for human CCAAT/Enhancer Binding Protein (C/EBP) beta (AID 2282927). The conditions noted are these: HepG2 Attagene cis-factorial transcription factor reporter; actives raise or lower the signal. Here is the method:
ATG_CIS is a cell-based, multiplexed-readout assay that uses HepG2, a human liver cell line, with measurements taken at 24 hours after chemical dosing in a 24-well plate.ATG_C_EBP_CIS is one of 52 assay component(s) measured or calculated from the ATG_CIS assay. It is designed to make measurements of mRNA induction, a form of inducible reporter, as detected with fluorescence intensity signals by Reverse transcription polymerase chain reaction (RT-PCR) and Capillary electrophoresis technology.Data from the assay component ATG_C_EBP_CIS was analyzed into 1 assay endpoint. This assay endpoint, ATG_C_EBP_CIS, was analyzed with bidirectional fitting relative to DMSO as the negative control and baseline of activity. Using a type of inducible reporter, measures of mRNA for gain or loss-of-signal activity can be used to understand the reporter gene at the transcription factor-level as they relate to the gene CEBPB. Furthermore, this assay endpoint can be referred to as a primary readout, because this assay has produced multiple assay endpoints where this one serves a reporter gene function. To generalize the intended target to other relatable targets, this assay endpoint is annotated to the dna binding intended target family, where the subfamily is basic leucine zipper.
Human liver HepG2 cells are transiently transfected with multiple reporter transcription units (MRTUs) in 6-well plates using FuGene 6 reagent (Roche; 3 ml FuGene/1 mg DNA). The MRTU constructs are regulated by a cis-regulating element (promoter). […] A major difference between the CIS and TRANS system is that in CIS activities of endogenous TFs are measured, whereas the TRANS assay evaluates changes in activities of exogenous, chimeric NR-Gal4 proteins. […] At the end of 24 hour incubation, total RNA was isolated using TriZol reagent (Invitrogen). The isolated RNA is then reverse-transcribed using oligo(dT) primer and Mo-MLV reverse transcriptase (Invitrogen) with DNAse I (Ambion) treatment for 30 min. The one-tenth of the produced cDNA was amplified by PCR using Taq DNA polymerase (Invitrogen) and two reporter sequence-specific primers. The PCR products were fluorescently labeled by primer extension with 6-arboxyfluorescein (6-FAM) 5'-labeled reporter sequence-specific primer (2 min at 95 C, 20 s at 68 C and 10 min at 72 C) and these products were digested with 5U of HpaI (New England Biolabs) for 2h at 37 C. The fragments were purified using Qiaquick PCR columns (Qiagen), analyzed on an ABI 3130xL genetic analyzer (Applied Biosystems) with peak positions identified by using a set of X-rhodamine (ROX)-labeled MapMarker1000 molecular weight standards (BioVentures). The raw capillary electrophoresis data was processed using Attagraph software (Attagene).
As to `NC(=O)C(F)(F)C(F)(F)C(F)(F)C(F)F`, the outcome was inactive. The same measure, in the same setting: in the case of `NC(=O)C(F)(F)C(F)(F)C(F)(F)F` it was “inactive”; in that of `FC(F)(F)C(F)(F)C(F)(F)C(F)(F)C(F)(F)C(F)(F)C(F)(F)CCI`, “inactive”. Same read-out and setting: in the case of `CCCCC(CC)COC(=O)c1ccc(N(C)C)cc1` (stereo not given) it was “inactive”; in that of `C[Si](C)O[Si](C)C`, “inactive”. Still for that read-out and setting: in the case of `O=C(O)C(F)(F)OC(F)(F)C(F)(F)OC(F)(F)C(F)(F)OC(F)(F)F` it was “inactive”; in that of `NCC(F)(F)C(F)(F)C(F)(F)C(F)(F)C(F)(F)C(F)(F)F`, “inactive”.

Regarding `CCOCN(C(=O)CS(=O)(=O)O)c1c(C)cccc1CC`, the outcome was inactive. The same measure, in the same setting: the value for `NCC(F)(F)C(F)(F)C(F)(F)C(F)(F)C(F)(F)C(F)(F)C(F)(F)C(F)(F)F` was “inactive”; that for `OCC(F)(F)C(F)(F)C(F)(F)CO` was “inactive”.

For the compound `Oc1ccc(C2(c3ccc(O)c(C4CCCCC4)c3)CCCCC2)cc1C1CCCCC1`, the result was inactive.

In the case of `CCCCCCCCCCCCCC[P+](CCCC)(CCCC)CCCC`, the result was inactive. Same read-out and setting: the value for `Cc1cnccn1` was “inactive”; that for `C=C(C)CCCC` was “inactive”; that for `Nc1cc([N+](=O)[O-])cc(Cl)c1O` was “inactive”. Still for that read-out and setting: the value for `CC(C)C(=O)OCc1ccccc1` was “inactive”; that for `CC(C)CC=C(C=O)c1ccccc1` was “inactive”. As for `CCC(=O)OC(C)c1ccccc1` (stereo not given), the result was inactive. On the same count and under the same terms, the value for `COc1ccccc1C=O` was “inactive”. Consider `OCC(F)(F)C(F)(F)C(F)(F)C(F)(F)C(F)(F)C(F)(F)CO`, for which the outcome was inactive. Still for that read-out and setting: in the case of `F[Si-2](F)(F)(F)(F)F` it was “inactive”. Same read-out and setting: in the case of `C[C@]12CC[C@H]3C(=CCc4cc(O)ccc43)[C@@H]1CCC2=O` it was “inactive”. In the case of `C=CCOC(=O)CC(C)C`, the outcome was inactive. For the compound `OCCCc1cccnc1`, the outcome was inactive. The same measure, in the same setting: the value for `O=C(Cl)C(F)(F)C(F)(F)C(F)(F)C(F)(F)C(F)(F)C(F)(F)C(F)(F)F` was “inactive”; that for `CCOCOCC` was “inactive”. For `O=c1cccc[nH]1`, the result was inactive.

Take `CC(C)=CCCC(C)O` (stereo not given): the outcome was inactive. Same read-out and setting: in the case of `Cc1cc(C)c(O)c(C(C)(C)C)c1` it was “inactive”; in that of `CCCCCCCCCCCCC[N+](C)(C)Cc1ccccc1`, “inactive”; in that of `CCCCCCCCCCCC(=O)Cl`, “inactive”. `O=C(O)CCC(F)(F)C(F)(F)C(F)(F)C(F)(F)C(F)(F)C(F)(F)C(F)(F)F`: the outcome was inactive. As to `CCN=C1C=CC(=C(c2ccc(N(CC)CC)cc2)c2ccc(N(CC)CC)cc2)c2ccccc21`, the AC50 was 0.0334 µM (active). For `CO[Si](C)(CCC(F)(F)C(F)(F)C(F)(F)C(F)(F)C(F)(F)C(F)(F)F)OC`, the outcome was inactive. Still for that read-out and setting: the value for `CCC(Cc1c(I)cc(I)c(N)c1I)C(=O)O` (stereo not given) was “inactive”; that for `O=C=Nc1cccc2c(N=C=O)cccc12` was “inactive”; that for `CN(C)C(C)(C)CO` was “inactive”.

Consider `OCC(F)(F)C(F)(F)C(F)(F)C(F)(F)C(F)(F)C(F)(F)C(F)(F)C(F)(F)CO`, for which the result was inactive.

Consider `CC(O)C#CC(C)O` (stereo not given), for which the AC50 was 179 µM (active). Same read-out and setting: in the case of `CCCCCCCCCc1ccc(OCCO)cc1` it was 4.25 µM (active).

The values above are taken from PubChem BioAssay (EPA / NIEHS).
